# According to PubChem BioAssay AID588590 (National Center for Advancing Translational Sciences (NCATS), 2011):
# Hit rate of the full screen: of about 390,000 compounds, about 4,000 (1%) were called active. Where a call stands in place of a potency, no number is given. About 7% were inconclusive and are not listed. This is one part of a sample in which actives are shown more often than they occur. Calls follow the shape of the dose curve; as a rule, active = well fitted inhibition curve with a large enough effect; inconclusive = small, poorly fitted or top-dose-only effect, or another doubt; inactive = no such curve, though single readings can be large or run the other way.
# Biological target: DNA polymerase iota (Homo sapiens) (UniProt Q9UNA4)
# Assay: qHTS for Inhibitors of Polymerase Iota
# Settings: Pol iota fluorescent replication assay, 10 min; series mostly up to 115 µM
# Procedure, shortened: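 Fluorescent replication assay read twice, at 0 min and 10 min after adding 50 nM (final) substrate. Enzyme (10 nM) and compounds were first incubated 15 min at room temperature; enzyme-free buffer wells were negative controls.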
# Potency is read from the fitted curve at half-maximal effect.
# Sequence of DNA polymerase iota (Homo sapiens) (Q9UNA4 whole entry, looked up): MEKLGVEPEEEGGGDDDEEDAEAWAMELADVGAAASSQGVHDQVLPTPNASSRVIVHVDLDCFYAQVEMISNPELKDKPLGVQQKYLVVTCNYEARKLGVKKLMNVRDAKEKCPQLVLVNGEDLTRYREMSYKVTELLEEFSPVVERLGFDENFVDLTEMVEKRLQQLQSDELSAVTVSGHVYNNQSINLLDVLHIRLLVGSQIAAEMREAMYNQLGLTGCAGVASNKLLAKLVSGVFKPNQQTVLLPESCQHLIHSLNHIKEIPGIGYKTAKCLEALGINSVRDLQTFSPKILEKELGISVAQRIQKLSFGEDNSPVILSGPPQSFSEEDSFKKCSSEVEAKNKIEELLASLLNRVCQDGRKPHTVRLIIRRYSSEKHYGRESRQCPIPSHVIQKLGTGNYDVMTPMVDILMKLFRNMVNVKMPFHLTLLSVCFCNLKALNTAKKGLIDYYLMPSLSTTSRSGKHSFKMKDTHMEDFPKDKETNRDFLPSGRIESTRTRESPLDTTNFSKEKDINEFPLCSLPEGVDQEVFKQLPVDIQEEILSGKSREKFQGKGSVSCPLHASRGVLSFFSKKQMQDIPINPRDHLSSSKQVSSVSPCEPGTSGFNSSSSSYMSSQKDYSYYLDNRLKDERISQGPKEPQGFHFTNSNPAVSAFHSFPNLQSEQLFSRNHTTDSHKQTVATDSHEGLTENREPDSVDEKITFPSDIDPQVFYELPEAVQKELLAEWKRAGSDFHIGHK
row,Structure (SMILES),Potency
1,Cc1ccc(C(=O)CC2(O)C(=O)N(CCc3ccccc3)c3ccc(Br)cc32)cc1 (centres undefined),inactive
2,C=CCNC(=O)CSc1nc2scc(-c3ccco3)c2c(=O)n1CC=C,44.7 µM (active)
3,Cc1cc(NC(=O)CSc2ncc(C(=O)Nc3ccc(Cl)cc3)c(=O)n2C)no1,inactive
4,O=C1Nc2ccc([N+](=O)[O-])cc2C1=Nc1cccc(CO)c1,7.94 µM (active)
5,Cc1ccc(-c2onc(C)c2C)cc1S(=O)(=O)Nc1ccccn1,inactive
6,COc1ccc(CNC(=O)CC2Oc3ccc(C)cc3NC2=O)cc1 (centres undefined),inactive
7,COc1ccc(C(=O)Nc2cccc(C(=O)OCc3cc(=O)n4c5c(sc4n3)CCCC5)c2)cc1,inactive
8,COc1ccc(C2Sc3ccccc3NC3=C2C(=O)c2ccccc23)c(OC)c1OC (centres undefined),inactive
9,CCc1nnc(SCc2nc(-c3cccc(C)c3)oc2C)c2cc3sc(C)cc3n12,inactive
10,CC(C)NC(=O)C1CCC(Cn2c(=O)c3sccc3n(Cc3ccc(F)cc3)c2=O)CC1 (centres undefined),inactive
11,O=C(c1cc2c(s1)CCC2)N1CCN(c2ccccc2)CC1,25.1 µM (active)
12,CC1CCN(C(=O)CCc2nnc3ccc(NCc4ccco4)nn23)CC1,inactive
13,CC(Nc1ccc(-c2nc(-c3ccco3)no2)cc1[N+](=O)[O-])c1ccccc1 (centres undefined),70.8 µM (active)
14,CN(Cc1ccccc1)S(=O)(=O)c1nnc(NC(=O)c2ccccc2F)s1,inactive
15,CC(NC(=O)CCc1cn(Cc2ccccc2Cl)c2ccccc12)c1ccccc1 (centres undefined),inactive
16,Cc1ccc(N2C(=O)S/C(=C/c3cn(C)c4ccccc34)C2=O)cc1,inactive
17,Nc1ccc(/C=C/c2ccnc3ccccc23)c([N+](=O)[O-])c1,inactive
18,COc1ccc(-n2c(=O)c3sc4ccccc4c3n(CC(=O)Nc3cccc(C)c3)c2=O)cc1,inactive
19,COc1cc(-c2noc(-c3ccc(N4CCCC4)c([N+](=O)[O-])c3)n2)cc(OC)c1OC,inactive
20,Cc1ccc(-n2c(=O)c3cccnc3n2CC(=O)NCc2ccc(F)cc2)cc1C,inactive
21,Cc1ccccc1CN1CCC(CNC(=O)c2c(C)oc3ncnc(N4CCCCC4)c23)CC1,inactive
22,COc1cc(Cl)c(C)cc1NC(=O)CCc1nc2cccnc2n1Cc1cccs1,inactive
23,COc1ccc(Nc2ncc3c(n2)CCN(C(=O)OC(C)(C)C)C3)cc1,inactive
24,Cc1ccc(S(=O)(=O)c2cn(Cc3ccccc3)c3cc(N4CCCC4)c(F)cc3c2=O)c(C)c1,inactive
25,COC(=O)c1ccc2c(c1)N(CC(=O)Nc1ccc(C)c(C)c1)C(=O)c1ccccc1S2,inactive

row,Structure (SMILES),Potency
1,O=C(Nc1ccc(S(=O)(=O)Nc2nccs2)cc1)c1cc(-c2ccncc2)nc2ccccc12,11.2 µM (active)
2,CCn1c(C(=O)Nc2cc(Cl)ccc2C)cc2sc(Cl)cc21,inactive
3,O=C1C(Cl)=C(Oc2ccccc2)C(=O)c2ccccc21,1.78 µM (active)
4,CCc1nc2nc(C)cc(Nc3ccc(F)c(Cl)c3)n2n1,inactive
5,CCOc1ccc(-c2nonc2NC(=O)c2oc3ccc(CC)cc3c2C)cc1,inactive
6,Cc1ccc(C)c2[nH]c(=O)c(CN(Cc3cccnc3)C(=S)NCc3ccco3)cc12,44.7 µM (active)
7,COc1ccc2c(c1)c(=O)c(S(=O)(=O)c1ccc(F)cc1)cn2CC(=O)Nc1ccc(C)cc1C,inactive
8,O=C1c2ccccc2-c2ncnc3c(N4CCOCC4)cc(N4CCOCC4)c1c23,inactive
9,Cc1[nH]c2ccccc2c1C(=O)C(=O)N(C)c1ccccc1,inactive
10,C=CC1C(OC2OC(CO)C(O)C(O)C2O)OC=C(C(=O)OC)C1CC1CC(=O)CC(CC(=O)CCc2ccc(O)cc2)O1 (centres undefined),inactive
11,O=C(CN1CCSc2ccccc21)N1CCN(c2ccccc2)CC1,inactive
12,CCC(=O)N1CCc2cc(S(=O)(=O)NC(CC(C)C)C(=O)NCCc3cccc(C)c3)ccc21 (centres undefined),inactive
13,Cc1ccccc1OCC(=O)Nc1c(C(=O)Nc2ccccc2F)oc2ccccc12,inactive
14,O=C(O)C1=C/C(=C/C=[N+]2c3cc(O)c(O[C@H]4OC(CO)[C@@H](O)[C@@H](O)[C@@H]4O)cc3C[C@@H]2C(=O)[O-])C[C@H](C(=O)O)N1 (some centres undefined),inactive
15,Cc1ccc(/C=N/NC(=O)c2cc3ccccc3cc2O)o1,50.1 µM (active)
16,COc1cccc(C(=O)NC2=NC(c3ccc(N(C)C)cc3)CC(=O)N2)c1 (centres undefined),inactive
17,COc1cccc2c1cc1c(=O)n(CC(=O)N3CCN(c4cccc(Cl)c4)CC3)nc(C)n12,inactive
18,Cc1cc(/C=C2\SC(=O)N(C)C2=O)c(C)n1-c1cccc(C(=O)O)c1,17.8 µM (active)
19,O=C(CC1N=C2c3ccccc3N=C(SCc3cccc(Cl)c3)N2C1=O)NCc1ccc2c(c1)OCO2 (centres undefined),inactive
20,COc1cccc(NC(=O)N2CCN(C(=O)c3nsc4ccccc34)CC2)c1,inactive
21,CCc1nc2cccnc2n1-c1ccc(C(=O)O)cc1,25.1 µM (active)
22,CCCCCCCNc1ccc(/C=C/c2ccnc3ccccc23)cc1,inactive
23,Cc1cccn2c(=O)c3cc(C(=O)NC(C)c4ccccc4)c(=N)n(CCCO)c3nc12 (centres undefined),inactive
24,CCCc1cc(-c2n[nH]c(=S)n2CC)c2ccccc2n1,inactive
25,O=C(NCCCN1CCN(c2cccc(Cl)c2)CC1)c1nnc(Cc2ccc(F)cc2Cl)o1,inactive

row,Structure (SMILES),Potency
1,Cc1noc2ncnc(NCc3ccccc3Cl)c12,inactive
2,O=C(COC(=O)c1cnc(Cl)c(Cl)c1)NCc1ccco1,17.8 µM (active)
3,c1ccc(-c2cc(-c3nnc4sc(-c5ccccn5)nn34)[nH]n2)cc1,25.1 µM (active)
4,CCCC(=O)N1c2ccc(-c3csc(N)n3)cc2CC1C (centres undefined),inactive
5,Cc1ccc(Cn2c(CCCNC(=O)C3CCCCC3)nc3ccccc32)cc1,inactive
6,COc1ccc(CCNC(=O)c2nn(C)c3c2CSc2ccccc2-3)cc1OC,inactive
7,CCOc1ccc(NC(=O)CCNC(=O)c2ccc(Br)cc2)cc1,inactive
8,Cn1cccc1/C=C1\SC(=O)N(CC(=O)Nc2ccc(F)cc2)C1=O,79.4 µM (active)
9,CC(C)Nc1nnc(SCC(=O)c2c[nH]c3ccccc23)s1,inactive
10,c1ccc(-n2nnnc2N2CCOCC2)cc1,inactive
11,COc1ccc(-c2oc3ncnc(NCCCO)c3c2-c2ccc(OC)cc2)cc1,inactive
12,Cc1ccc(/C=C(\C#N)C(=O)Nc2cc(C)ccc2C)cc1,inactive
13,COc1ccc(Cc2nnc(NC(=O)Cc3cccs3)s2)cc1,4.47 µM (active)
14,Cc1ccccc1NC(=O)CN1C(=O)C(C)(C)c2ccccc21,inactive
15,N#Cc1ccsc1NC(=O)CN1CCN(S(=O)(=O)c2cc(Cl)ccc2Cl)CC1,inactive
16,Cc1sc2nc(CSCC(=O)Nc3c(Cl)cccc3Cl)[nH]c(=O)c2c1C,inactive
17,CCCN1CCN(CCCNC(=O)c2cnn(-c3ccc(C)cc3)c2-n2cccc2)CC1,inactive
18,Cc1cc(C)cc(OCC(=O)Nc2c(C(=O)c3ccccc3)oc3ccccc23)c1,inactive
19,Cc1ccc(S(=O)(=O)N2CCCc3cc(NS(=O)(=O)c4cc(C)ccc4C)ccc32)cc1,inactive
20,CCOc1ccc(CNC(=O)C2CCN(c3nnc(-n4cccc4CNc4ccc(C)cc4)s3)CC2)cc1OC,inactive
21,CCOC(=O)c1c(C)[nH]c2c1-c1ccccc1C(=O)C2=O,1.41 µM (active)
22,Cc1ccc(C)c2sc(NC(=O)c3ccc(S(=O)(=O)N4CCCC4)cc3)nc12,inactive
23,CC1CCCCN1S(=O)(=O)c1ccc(F)c(C(=O)Nc2ccccc2C(F)(F)F)c1 (centres undefined),inactive
24,Cc1nc2nc(SCC(=O)NCc3ccco3)nn2c(C)c1Cc1ccccc1,50.1 µM (active)
25,COc1ccc(CCNC(=O)c2ccc3c(c2)nc(C)n3-c2ccc(Br)cc2)cc1OC,inactive

row,Structure (SMILES),Potency
1,CC(=O)N1CCCc2cc(S(=O)(=O)N3CCC(C(=O)NCc4ccc(F)cc4)CC3)ccc21,inactive
2,Cc1ccc(Cl)cc1N1CCN(C(=O)c2cccn3c(=O)c4cc(Cl)ccc4nc23)CC1,inactive
3,Cc1ccc(OCCSc2nc(C)c(Cc3ccccc3)c(=O)[nH]2)cc1,inactive
4,CCOc1ccccc1NC(=O)Cn1c2ncccc2c(=O)n1-c1ccc(C)c(C)c1,inactive
5,N#Cc1ccsc1NC(=O)CN1CCCCC1,inactive
6,Cc1ccc(N2CC(c3nnc(Cc4ccccc4Cl)o3)CC2=O)cc1 (centres undefined),inactive
7,Cc1c(NC(=O)Cc2ccccc2)cccc1-c1nc2cccnc2s1,inactive
8,Cc1ccc(C(=O)N2CCc3cc(CNC(=O)c4ccc(Br)cc4)ccc32)cc1,inactive
9,CCC(CC)c1nn2cc(-c3ccccc3)nc2s1,inactive
10,COc1ccc(Cl)cc1NC(=O)CCS(=O)(=O)c1ccc(Br)cc1,56.2 µM (active)
11,Cc1cccc(Cc2c(C)nc3nc(SCc4ccccc4Cl)nn3c2C)c1,inactive
12,Cc1ccc(N(CC(=O)NCC(C)c2ccccc2)S(=O)(=O)N(C)C)cc1 (centres undefined),inactive
13,Cc1ccc(C)c(N2CCN(Cc3nnc(-c4ccccc4)o3)CC2)c1,inactive
14,CCCC12CN3CC(C)(CN(C1)C3c1ccccc1Cl)C2=O (centres undefined),inactive
15,O=C(NC1=CC(=O)c2ccccc2C1=O)c1ccccc1,3.55 µM (active)
16,O=[N+]([O-])c1ccc(/C=C/c2ccc3cccnc3c2)cc1,inactive
17,COc1ccc2c(c1)c(=Cc1ccc(N(C)C)cc1)c1cc(-c3ccccc3)[n+](C)n12,39.8 µM (active)
18,CCCCNC(=O)c1c[nH]c2ccc(S(=O)(=O)Nc3ccc(OCC)cc3)cc2c1=O,inactive
19,CC(=O)N1c2ccccc2N(Cc2ccc([N+](=O)[O-])cc2)C(=O)C1(C)C,inactive
20,COc1cc(CNCCSc2nnnn2C)ccc1OCc1c(F)cccc1Cl,inactive
21,CN(c1ccc(O)cc1)c1nc(-c2cccnc2)cs1,inactive
22,O=C(Cn1c(=O)n(-c2ccc(F)cc2)c(=O)c2sc3ccccc3c21)NC1CCCC1,inactive
23,O=C1CCCC(O)=C1N=Nc1ccc2ncsc2c1,39.8 µM (active)
24,CN(C)NC(=O)C(NC(=O)c1ccc(N)cc1)C12CC3CC(CC(C3)C1)C2 (centres undefined),35.5 µM (active)
